Hits are enriched below; roughly 3.5% of the tested compounds scored in any of these assays.
Tb PYK inh: blocks Trypanosoma brucei pyruvate kinase. Q57TT1. TbPYK enzyme, Kinase-Glo Plus ATP luminescence, 45 min. Potency, µM (doses to about 76.8 µM), for the others: at the highest dose activity, negative = inhibition, usual class: inhibitors. 410,000 compounds, 0.12% hits. AID 624173; also: % is scaled to controls: 0 for no effect and ±100 for the full control effect; nearly all actives have a fitted effect of over 50% in size
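TbPYK + substrate in 50 mM TEA pH 7.2, 100 mM KCl, 10 mM MgCl2, 0.05% BSA, 0.01% Tween-20; cpd pinned; ADP 130 uM final; 45 min RT; Kinase-Glo Plus 10 min; luminescence endpoint.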
FBPA Giardia inh: blocks Giardia fructose-bisphosphate aldolase activity. Potency, µM (top dose mostly 59.6 µM), for the others: at the top dose activity, negative = inhibition, hits mostly inhibitors. 290,000 compounds, 0.71% hits. purified Giardia FBPA. AID 2451; also: % is scaled to controls: 0 for no effect and ±100 for the full control effect; nearly all actives have a fitted effect of over 55% in size
Target sequence (A8B2U2 whole entry, looked up): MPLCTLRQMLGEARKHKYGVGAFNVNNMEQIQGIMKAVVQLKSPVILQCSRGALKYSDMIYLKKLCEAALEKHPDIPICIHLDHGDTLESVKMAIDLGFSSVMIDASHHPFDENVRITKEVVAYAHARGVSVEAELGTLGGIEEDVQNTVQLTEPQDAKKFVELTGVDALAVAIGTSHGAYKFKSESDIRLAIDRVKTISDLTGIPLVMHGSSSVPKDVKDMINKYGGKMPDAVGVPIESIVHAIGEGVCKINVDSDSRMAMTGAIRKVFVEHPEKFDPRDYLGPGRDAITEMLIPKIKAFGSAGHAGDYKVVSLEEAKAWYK
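Giardia FBPA (40 nM reagent) was preincubated 10 min at RT with compound (up to 57.5 uM final), then substrate plus GAPDH/TPI/NAD/arsenate coupling system with diaphorase/resazurin was added; resorufin fluorescence (525/598 nm) was read after 20 min.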
NS1 function inh: influenza NS1 inhibition. Potency, µM (highest dose often 46.1 µM), for the others: top-dose activity, positive = more growth. 270,000 compounds, 0.4% hits; calls by dose curve; also: actives are rising curves; nearly all actives have a fitted effect of over 50% in size
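Compounds were scored for reversing the slow growth caused by influenza A NS1 in S. cerevisiae, measured by optical density at 600 nm. Assay medium contained 2% galactose at pH 6.0; NS1-free yeast of the same strain were the positive control.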
LmPK inh: blocks Leishmania mexicana pyruvate kinase activity. purified LmPK, Kinase-Glo ATP luminescence, 1 h. Potency, µM (series often up to 57.5 µM), for inactives: at the top dose activity change, negative = inhibition, usual class: inhibitors. 290,000 compounds, 0.37% hits. Q27686; also: % is scaled to controls: 0 for no effect and ±100 for the full control effect
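Purified LmPK (0.1 nM) converted ADP (0.1 mM) to ATP with PEP (0.5 mM) in imidazole buffer pH 7.2 with KCl and MgCl2, 1 h at room temperature. ATP was read by Kinase-Glo luminescence; data normalized to uninhibited and no-enzyme controls.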
RE007 growth inh: less growth of the S. pombe RE007 Vpr strain. AID 651644. Potency, µM (titrated, usually from 92.2 µM), for the others: at the highest dose activity change, negative = less growth, most hits filed as inhibitors. 360,000 compounds, 0.21% hits. S. pombe RE007 Vpr strain, BacTiter-Glo ATP luminescence, 24 h; active = well fitted falling curve with a large enough effect; inconclusive = small, poorly fitted or top-dose-only effect; inactive = no such curve, though single readings can be large or run the other way; also: % is scaled to controls: 0 for no effect and ±100 for the full control effect; nearly all actives have a fitted effect of over 50% in size
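Fission yeast RE007 carrying one integrated HIV-1 vpr copy, seeded at OD 0.01 in PMG+AL medium with 23 nL pinned compound. Grown 24 h at 30 degrees; viability read by BacTiter-Glo luminescence after 5 min.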
Sm TGR inh: inhibitors of Schistosoma mansoni thioredoxin glutathione reductase | purified TGR, DTNB reduction, TNB absorbance 405 nm | Q962Y6 | Potency, µM (series often up to 114 µM), for the others: at the highest dose activity change, negative = inhibition, usual class: inhibitors | 360,000 compounds, 3% hits; also: % is scaled to controls: 0 for no effect and ±100 for the full control effect; nearly all actives have a fitted effect of over 60% in size
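TGR 20 nM + NADPH 100 uM (dispensed conc.), cpd preinc 15 min RT; start with NADPH (500 uM addition) then DTNB (15 mM addition). Kinetic TNB absorbance, 405 nm filter. Four-parameter Hill fit across titration.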
Active calls of the source: *; ? = inconclusive; . = no result shown; [ ] = another dose, or the depositor's remark. Unless noted, calls follow the shape of the dose curve; as a rule, active = well fitted curve in the direction sought with a large enough effect; inconclusive = small, poorly fitted or top-dose-only effect, or another doubt; inactive = no such curve, though single readings can be large; an effect the other way counts as inactive or inconclusive. Potency is read from the fitted curve at half-maximal effect.

SMILES	Tb PYK inh	FBPA Giardia inh	NS1 function inh	LmPK inh	RE007 growth inh	Sm TGR inh
COc1ccccc1NC(=O)N(Cc1ccco1)Cc1cc2c(C)ccc(C)c2[nH]c1=O	1%	3%	15%	1%	-7%	32µM*
O=C(Nc1ccc2oc(-c3cccnc3)nc2c1)c1ccc(-c2ccccc2)o1	2%	.	.	.	.	35µM*
CC1CCCCN1S(=O)(=O)c1ccc(C(=O)Nc2nnc(C3=COCCO3)o2)cc1 (stereo not drawn)	-7%	.	7%	1%	15%	0%
COc1ccc(OC)c(/C=N/NC(=O)CCc2c(C)n[nH]c2C)c1	-2%	0%	0%	0%	12%	9%
COc1ccccc1N1CCN(CC(=O)c2c(C)[nH]c3ccccc23)CC1	-1%	1%	-1%	1%	-3%	32µM*
O=C(NC(=S)Nc1nc2c(s1)CCCC2)c1ccccc1	-7%	?	?	4%	.	-16%
Nc1nc(Cl)nc(N(c2ccccc2)c2ccccc2)n1	-3%	5%	-6%	3%	6%	-8%
Cn1c(-c2ccc(Br)o2)nc2cc(Br)ccc21	?	0%	-84%	-25%	-8%	13µM*
O=C1COc2ccc(C(=O)COC(=O)/C=C/c3ccco3)cc2N1	-15%	.	.	.	4%	13µM*
c1cncc(CNc2ncnc3ccc(-c4ccco4)cc23)c1	.	.	.	.	.	8.9µM*
C=C1C[C@@]23C[C@]1(O)CC[C@@H]2[C@]12C=C[C@@H](O)[C@](C)(C(=O)O1)[C@H]2[C@H]3C(=O)O	.	7%[21.7 µM]	.	.	.	.
CC(=O)n1cc(N(C(=O)CCl)c2ccccc2)c2ccccc21	-1%	-7%	-40%	0%	3%	0.5µM*
CCOc1ccc(NC(=O)CN2C(=O)COc3ccc(S(=O)(=O)Nc4ccccc4)cc32)cc1	-21%	.	.	.	.	1%
Cc1cc(N2CCN(C(=O)c3ccco3)CC2)nc(-c2ccccc2)n1	1%	-6%	-14%	3%	-18%	45µM*
CCOc1ccc(C(=O)N2CCCCCC2)cc1	2%	0%	3%	1%	23%	-2%
O=C(c1ccco1)N1CCN(C(=O)c2cccc3c2C(=O)N(C2CCCCC2)C3)CC1	-8%	-5%	-9%	3%	-13%	50µM*
CC(=O)Nc1ccc(-c2csc(NCc3ccccc3)n2)cc1	7%	-7%	8%	5%	-4%	.
Cc1cc(C(=O)N/N=C/c2ccc(N(C)C)o2)cs1	?	.	?	-16%	2%	?
N#Cc1cc(-c2ccccc2)nn1-c1ccccc1	14µM*	?	-84%	25µM*	-20%	0.63µM*
Cc1ccc(-c2c3c(=O)n(C)c(=O)n(C)c3c3c(C)nc4ccccc4n23)cc1	-2%	.	.	.	.	1%
Cc1ccc(CNS(=O)(=O)c2cc3[nH]c(=O)c(=O)[nH]c3cc2C)cc1	-3%	.	.	.	.	-4%
CCNc1ncc2nc(-c3ccc(Cl)cc3)c(=O)n(Cc3ccc(F)cc3)c2n1	.	4%	.	.	.	.
COc1ccc(C(=O)CCNc2ccc3c(c2)OCCO3)cc1	-20%	3%	.	1%	?	14µM*
CCC12CN3CC(C)(CN(C1)C3c1ccc(O)cc1O)C2=O (stereo not drawn)	3%	.	.	.	.	0%
Cc1ccc(S(=O)(=O)n2nc(OC(=O)c3ccccc3F)cc2N)cc1	-6%	1%	0%	11%	-4%	16µM*
Cc1oc(S(=O)(=O)N2CCCCC2)cc1NC(=O)Nc1ccccc1	3%	0%	3%	8%	-11%	10µM*
CCCCCCCCCCCCCCC(O)C[N+](C)(CCO)CCO (stereo not drawn)	-1%	.	.	.	32µM*	.
Cc1nn(-c2cccc(Cl)c2)c2nc(-c3ccco3)cc(C(=O)O)c12	0%	?	1%	6%	12%	16µM*
